IL2 activator: IL-2 activation. IL-2 activation reporter assay, cell-based qHTS; stimulated with anti-CD3/CD4/CD28 beads; in transgenic mouse T cells. AID 652025. actives 0.065% (n = 360,000). activation, % (series mostly up to about 46 µM); in the data active = activation above about 50%; inconclusive = mostly about 30% to 49%; note: 0% is about no effect
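Using fluorescent plate cytometry, EGFP and DsRed are detected in transgenic mouse T cells stimulated 18 h at 37 degrees C with antibody-coated beads after 60 min compound pretreatment.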
PKM2 activator: activators of human pyruvate kinase M2 | P14618 | purified PKM2, Kinase-Glo ATP luminescence, activation; response scale: 0% is enzyme alone, no compound | Potency, µM (doses to about 57.5 µM), inactives show at the highest dose activation, most hits filed as activators | actives 0.34% (n = 260,000) | AID 1631; note: potency is the fitted concentration of half-maximal effect; % is set by controls: 0 for no effect and ±100 for the full control effect; nearly all actives have a fitted effect of over 55% in size
Target sequence (P14618 whole entry, looked up): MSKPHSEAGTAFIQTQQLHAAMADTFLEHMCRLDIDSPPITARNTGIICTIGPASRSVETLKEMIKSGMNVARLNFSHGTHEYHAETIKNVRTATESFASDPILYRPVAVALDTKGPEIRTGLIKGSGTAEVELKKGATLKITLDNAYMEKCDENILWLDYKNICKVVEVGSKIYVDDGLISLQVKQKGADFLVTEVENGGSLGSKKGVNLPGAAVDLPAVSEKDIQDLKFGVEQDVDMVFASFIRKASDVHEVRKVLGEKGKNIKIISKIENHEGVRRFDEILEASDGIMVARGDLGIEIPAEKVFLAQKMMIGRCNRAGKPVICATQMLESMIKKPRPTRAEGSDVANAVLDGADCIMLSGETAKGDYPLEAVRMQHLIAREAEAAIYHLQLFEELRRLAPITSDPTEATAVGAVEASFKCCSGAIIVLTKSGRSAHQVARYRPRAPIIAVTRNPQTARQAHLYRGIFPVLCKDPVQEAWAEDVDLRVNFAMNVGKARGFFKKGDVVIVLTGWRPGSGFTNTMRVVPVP
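Kinase-Glo luminescence reports ATP generated from ADP (0.1 mM) and PEP (0.5 mM) by purified hPK-M2 after 1 h at room temperature, pH 7.2 imidazole buffer; intermediate enzyme activity allows detecting inhibitors and activators.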
ClpP mod: qHTS Assay for Activators of ClpP. Potency, µM (doses to about 57.5 µM), without a hit: at the top dose activity change, negative = active. purified B. subtilis ClpP, FRET peptide cleavage, 20 min. actives 1.9% (n = 340,000). ATP-dependent Clp protease proteolytic subunit (Bacillus subtilis (strain 168)), P80244; active = well fitted falling curve with a large enough effect; inconclusive = small, poorly fitted or top-dose-only effect; inactive = no such curve, though single readings can be large or run the other way; note: potency is the fitted concentration of half-maximal effect; the source files actives as falling curves though it sought activators and does not explain the sign; nearly all actives have a fitted effect of over 65% in size
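Buffer: 100 mM Tris/HCl pH8, 100 mM KCl, 0.05% low protease BSA, 2.5% glycerol, 0.01% Tween-20. ClpP 10 microg/mL final; 20 min RT; delta FRET normalized to ADEP and DMSO controls.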
NPSR antagonist: blocks cAMP signaling of the human neuropeptide S receptor. Q6W5P4. CHO-NPSR cells, cAMP TR-FRET, antagonist mode. Potency, µM (top dose mostly 38.3 µM), for the others: top-dose activity change, negative = inhibition, hits mostly inhibitors. actives 1% (n = 220,000). AID 1461; note: potency is the fitted concentration of half-maximal effect; % is set by controls: 0 for no effect and ±100 for the full control effect; nearly all actives have a fitted effect of over 50% in size
Numbers without * were called inactive; ? = inconclusive; / = not tested or not shown; ! = a repeat was not active; [ ] = another dose, or the depositor's remark. The list is not random: actives were taken first. Their share in the collection is about 2%. Unless noted, calls come from the whole dose curve; as a rule, active = well fitted curve in the direction sought with a large enough effect; inconclusive = small, poorly fitted or top-dose-only effect, or another doubt; inactive = no such curve, though single readings can be large; an effect the other way counts as inactive or inconclusive.

SMILES	IL2 activator	PKM2 activator	ClpP mod	NPSR antagonist
CCc1cc2c(=O)c(-c3ccc4c(c3)OCCO4)coc2c(CN2CCCCC2C)c1O (stereo not drawn)	-1	2%	4%	10µM*
Cc1cccc(N2C(S)=C(C#N)C(=O)NC2c2ccco2)c1 (stereo not drawn)	-2	-5%	/	43%
N#Cc1c(N)nc2c3c(sc(=N)c2c1N)NC(=O)CC3c1ccccc1 (stereo not drawn)	1	3%	-17%	?
O=C(O)c1cc(N2C(=O)C3C4C=CC(C4)C3C2=O)ccc1NCc1cccnc1 (stereo not drawn)	2	-19%	35µM*	-9%[46.1 µM]
CN(CC(=O)Nc1ccccc1Br)C(=O)c1ccc(-c2ccc(Cl)cc2)o1	0	2%	32µM*	/
N#Cc1ccc(NC(=S)Nc2ccccc2)cc1	0	2%	1%	4%
Cc1cc(NC(=O)COC(=O)c2nccnc2N)n(-c2ccccc2)n1	-1	/	/	/
Oc1[nH]c2ccccc2c1N=Nc1cccc(Cl)c1	1	/	1%	/
COc1ccc2cc(/C=N/NC(=O)c3ccc(CN(c4cccc(Cl)c4Cl)S(C)(=O)=O)cc3)c(Cl)nc2c1	2	-4%	18µM*	-22%
OCCNC1=NCCN1	0	-1%	32µM*	-8%[46.1 µM]
COc1ccc(Cn2c(=O)[nH]c3cc(C(=O)NCCCN4CCCC4)ccc3c2=O)cc1	3	8%	-16%	-15%[46.1 µM]
O=c1c2ccccc2nc(-c2ccoc2)n1CCc1ccccc1	0	1%	25µM*	-6%[46.1 µM]
O=C(COc1ccc([N+](=O)[O-])cc1)N(Cc1ccccc1)Cc1ccccc1	0	0%	32µM*	-46%
CCOC(=O)c1ccc2[nH]c(C)c(C)c2c1	0	/	-8%	/
CC(C)Oc1ccc(S(=O)(=O)N2CCOCC2)cc1NC(=O)Cc1ccsc1	1	/	-1%	/
O=C1NC(=O)c2cc(NC(=O)c3cccc4ccccc34)ccc21	-1	0%	5%	/
O=C(Cn1c(=O)c2c3c(sc2n(Cc2ccccc2)c1=O)CCCC3)NCCO	0	/	/	/
O=C1CCCN1CCc1cccc2ccccc12	0	/	/	/
COc1ccc(CC(=O)Nc2ccccc2Oc2ccccc2)cc1	/	1%	/	34%
CCN(C(=O)CCS(=O)(=O)c1cc2c(cc1C)NC(=O)CO2)c1cccc(C)c1	/	/	2%	/
CCOC(=O)Cc1cnc(NC(=O)Cn2nnc(-c3ccc(OCC)cc3)n2)s1	0	0%	22µM*	-13%[46.1 µM]
C(=N\n1cnnc1)/c1nc2ccccc2[nH]1	0	10%	16µM*	-5%[46.1 µM]
Cc1sc2ncn(CC(=O)NCc3ccccn3)c(=O)c2c1S(=O)(=O)N1CCOCC1	1	5%	-1%	6%[46.1 µM]
CCc1cc2c(CN3CCN(CC)CC3)cc(=O)oc2cc1O	0	1%	28µM*	-3%[46.1 µM]
Cc1cccc(OC(C)c2ccnc3nc(/N=C/N(C)C)nn23)c1 (stereo not drawn)	-3	-3%	28µM*	2%[46.1 µM]
SMILES	IL2 activator	PKM2 activator	ClpP mod	NPSR antagonist
COc1ccc(Cc2nc3c4c(ncn3n2)Oc2c(ccc3ccccc23)C4c2ccc(OC)c(OC)c2)cc1 (stereo not drawn)	2	0%	?	-12%
CCN(CC)C(=O)C1CCN(Cc2ccc(OCc3ccccc3)c(OC)c2)CC1	1	1%	11%	/
O=C(NCc1cccnc1)c1nn(-c2ccc(F)cc2)nc1CO	/	/	25µM*	/
Nc1[nH]nc2nc(-c3ccccc3)[nH]c(=O)c12	-1	1%	-5%	-5%
CCOC(=O)c1ccc(-c2ccc(/C=N/NC(=O)CN(c3ccccc3Br)S(C)(=O)=O)o2)cc1	0	?	18µM*	-47%
Cc1ccc2c(ccc[n+]2CC(=O)c2ccccc2)c1	2	-2%	18µM*	13%
CN(Cc1ccccc1F)C(=O)c1sccc1-c1ccccc1	-2	3%	-2%	/
CC(=O)c1sc(NC(=O)COc2ccc(Cl)cc2Cl)nc1C	0	2%	-1%	?
COc1c(C)cccc1C(=O)NC(=S)Nc1cccc2nsnc12	-3	-2%	/	7.9µM*
CCN1CCCC1Cn1cnc2c([nH]c3cccc(Cl)c32)c1=O (stereo not drawn)	0	15%	32µM*	-9%[7.67 µM]
O=C(NCCc1ccccc1)c1ccccc1NS(=O)(=O)N1CCCC1	-1	1%	14µM*	-14%[46.1 µM]
CCOc1ccc(-c2cc(C(=O)N3CCC(C)CC3)c3ccccc3n2)cc1	-1	/	32µM*	/
Cc1cc(=O)oc2cc(OC(C)C(=O)NC3CCCC3)ccc12 (stereo not drawn)	1	/	/	/
COc1ccc2[nH]c(=O)c(CN(CCO)C(=O)NCc3ccccc3)cc2c1	-2	6%	25µM*	-3%[46.1 µM]
N#Cc1nc(-c2ccc(OCc3ccccc3)cc2)oc1N1CCC(C(N)=O)CC1	0	-14%	3.5µM*!	-15%[46.1 µM]
Cc1[nH]nc2c1C(c1ccccc1)C1=C(CC(C)(C)CC1=O)N2 (stereo not drawn)	-3	-8%	28µM*	-12%[46.1 µM]
CC1c2cccn2CCN1S(=O)(=O)c1ccccc1 (stereo not drawn)	0	/	-2%	/
O=c1c2[nH]c3ccccc3c2ncn1Cc1ccncc1	0	-4%	?	-6%[46.1 µM]
CCOc1ccc(C(=O)CCC(=O)NC(CC(C)C)C(=O)OC)cc1 (stereo not drawn)	-3	-2%	/	-3%
COc1ccccc1N1C(=O)c2ccccc2NC1c1cc(OC)c(OC)c(OC)c1 (stereo not drawn)	-1	0%	/	/
COc1cc(SC#N)ccc1N=Cc1c(C)[nH]n(-c2ccc(C)c(C)c2)c1=O	-5	-4%	-2%	5µM*
O=C(O)CCCNC(=O)c1cncc(Br)c1	-2	-1%	28µM*	-4%[46.1 µM]
c1ccc2c(c1)NC1(CCCCCC1)n1c-2nc2ccccc21	-1	-10%	63%	?
O=C(COc1ccccc1F)Nc1nnc(-c2ccncc2)s1	11	7%	-39%	-15%[46.1 µM]
CCCCNc1c(-c2ccc(SC3CCCCC3)cc2)nc2cnccn12	-4	/	28µM*	/
SMILES	IL2 activator	PKM2 activator	ClpP mod	NPSR antagonist
COc1cc(Cl)c(C)cc1NC(=O)CCc1c(C)nc2c3cccnc3nn2c1C	/	/	25µM*	/
CCOC(=O)Cc1c(C)c2c(O)cc(O)cc2oc1=O	-2	1%	25µM*	16%[46.1 µM]
N#CC1=C(N)Oc2c(ccc3cccnc23)C1c1cccnc1 (stereo not drawn)	-3	0%	25µM*	-4%
COc1cc(/C=N/O)ccc1Oc1cnccn1	5	/	/	/
CCOC(=O)c1cc2c(C)nn(-c3ccccc3)c2s1	1	0%	-12%	4%[46.1 µM]
CC1=C(C(=O)OC(C)C)C(c2coc3ccccc3c2=O)C2=C(CCCC2=O)N1 (stereo not drawn)	0	6%	3.5µM*	-13%[46.1 µM]

Compound activity as filed in PubChem BioAssay.
